High-throughput results as filed in PubChem.
Shown are actives, neighbours in structure and some others; about 1.8% of the full set was active somewhere.
PP1 inh: PP1-alpha (human) inhibition in PP5 counter-screen. P62136. purified PP1alpha, OMFP fluorescence. inhibition, % at 6.7 µM. 0.9% of 320,000 active. AID 2235;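 active = inhibition above the mean inhibition of all tested compounds plus 3 SD, computed separately for each screening campaign, cut at about 15% in these data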
Fam108B inh: blocks mouse Fam108B hydrolase in RBBP9 counter-screen. recombinant Fam108B, FP-Rh probe fluorescence polarization. inhibition, % at 9.51 µM. 0.33% of 300,000 active;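 active = inhibition above the screen mean inhibition plus 3 SD, computed separately per campaign, cut at about 18% in these data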;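 also: inhibitors lower polarization as less probe binds the enzyme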
LYPLA1 counter: LYPLA1 (human) inhibition in PME1 counter-screen; O75608; recombinant LYPLA1, FP-Rh probe fluorescence polarization; inhibition, % at 5.9 µM; 0.16% of 320,000 active; AID 2174;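 active = inhibition above the mean of all tested compounds plus 3 SD, set per campaign, cut at about 14% in these data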;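 also: inhibitors block serine hydrolase probe labeling of LYPLA1 so polarization falls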
Target sequence (O75608 whole entry, looked up): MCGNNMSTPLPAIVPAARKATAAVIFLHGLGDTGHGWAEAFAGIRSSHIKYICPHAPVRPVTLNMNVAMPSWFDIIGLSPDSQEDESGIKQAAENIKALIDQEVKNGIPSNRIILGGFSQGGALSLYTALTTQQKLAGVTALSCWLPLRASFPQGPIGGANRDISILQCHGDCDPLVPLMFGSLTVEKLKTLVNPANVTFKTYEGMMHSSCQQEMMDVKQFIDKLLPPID
LYPLA2 inh: counter-screen for PME1 inhibitors: inhibitors of human LYPLA2 | 0.38% of 320,000 active | recombinant LYPLA2, FP-Rh probe fluorescence polarization | inhibition, % at 5.9 µM | AID 2177;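 active = inhibition above the screen-wide mean plus 3 SD, limit set per campaign, cut at about 26% in these data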
PME-1 primary: PME-1 (human) inhibition | inhibition, % at 5.9 µM | Q9Y570 | 0.53% of 320,000 active | recombinant PME-1, FP-Rh probe fluorescence polarization;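 active = inhibition above the campaign mean of all compounds plus 3 SD, cut at about 26% in these data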;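 also: competitive labeling of PME-1 active site by serine hydrolase directed probe; inhibitors block probe labeling so polarization falls and inhibition rises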
Target sequence (Q9Y570 whole entry, looked up): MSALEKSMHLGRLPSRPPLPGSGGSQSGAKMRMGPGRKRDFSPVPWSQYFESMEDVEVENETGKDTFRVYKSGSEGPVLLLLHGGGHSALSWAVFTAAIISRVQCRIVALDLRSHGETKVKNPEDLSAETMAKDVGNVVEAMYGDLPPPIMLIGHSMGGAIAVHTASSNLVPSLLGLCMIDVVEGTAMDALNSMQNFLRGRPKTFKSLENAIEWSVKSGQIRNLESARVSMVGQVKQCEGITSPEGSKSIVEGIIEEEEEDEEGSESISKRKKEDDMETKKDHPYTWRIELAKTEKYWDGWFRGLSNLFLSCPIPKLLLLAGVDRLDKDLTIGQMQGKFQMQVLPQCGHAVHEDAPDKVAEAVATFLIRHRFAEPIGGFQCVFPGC
PP5 inh: PP5 (human) phosphatase inhibition; P53041; purified PP5c, OMFP substrate fluorescence; inhibition, % at 6.7 µM; 0.18% of 320,000 active; AID 1987;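 active = inhibition above the campaign's mean inhibition across all tested compounds plus 3 SD, cut at about 9.5% in these data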
LYPLA2 confirm: LYPLA2 (human) inhibition, confirmation counter-screen | shares compounds with LYPLA2 inh | recombinant LYPLA2, FP-Rh probe fluorescence polarization | inhibition, % at 5.9 µM | 72% of 1,100 active | AID 2232;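 active = mean inhibition across replicates above the hit cutoff set in the primary screen, cut at about 26% in these data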;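 also: blocked labeling of the enzyme by serine hydrolase FP-Rh probe lowers polarization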
LYPLA2 gel ABPP: inhibitors of human LYPLA2; 30% of 150 active; inhibition, % at 20 µM; rhLYPLA2 in mouse brain proteome, gel ABPP FP-Rh; shares compounds with LYPLA2 inh;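 active = inhibition of LYPLA2 enzyme probe labeling above about 50%, limit read from the data; inactive = inhibition below that limit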;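 also: loss of FP-Rh probe labeling of the LYPLA2 gel band measured as band density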
Large screens that a line does not name were inactive (follow-up assays come after a bar, where shown).

N#Cc1nc(-c2ccco2)oc1N1CCN(c2ccccc2)CC1	LYPLA2 inh 26 | LYPLA2 confirm inactive
CC1=NN(c2ccccc2)C(=O)/C1=C\C=C1\N(C)c2ccccc2C1(C)C	none
CCCCOc1ccc(C(=O)NCC(=O)NC2CCCCC2)cc1	none (no result: Fam108B inh)
COc1ccc(CNC(=O)C2CCN(S(=O)(=O)c3cccc4nsnc34)CC2)cc1	none
CC(=O)c1ccc(N2CCN(C(=O)C3CCN(S(=O)(=O)c4ccc5c(c4)CC(C)N5C(C)=O)CC3)CC2)cc1 (stereo unspecified)	LYPLA2 inh 74 | LYPLA2 confirm 73 | LYPLA2 gel ABPP 64
S=C(N/N=C/c1ccc2c(c1)OCO2)NC1CC2CCC1C2 (stereo unspecified)	none
COC(=O)c1cc(-c2ccc(F)cc2)n(-c2ccccc2)n1	none
O=C(CSc1nncs1)Nc1ccc(Cl)cc1C(F)(F)F	none
CCc1nnc(NC(=O)c2ccc(S(=O)(=O)N3CCCC(C)C3)cc2)o1 (stereo unspecified)	none
COc1ccc(-c2csc(Nc3ncccc3C)n2)cc1OC	none
COc1cccc(CN(C)C(=O)c2[nH]c(C)c(C(C)=O)c2C)c1OC	none
O=C(C1=C(O)C(=O)N(CCN2CCOCC2)C1c1ccc([N+](=O)[O-])cc1)c1cc2ccccc2o1 (stereo unspecified)	none
Cc1cc(=O)oc2c(C)c(OCC(=O)N3CCN(C(=O)C4COc5ccccc5O4)CC3)ccc12 (stereo unspecified)	LYPLA2 inh 38 | LYPLA2 confirm 36
Nc1nc(-c2ccc(Br)cc2)cs1	none
Nc1nc(N2CCN(C/C=C/c3ccccc3)CC2)nc2ccccc12	LYPLA2 inh 42 | LYPLA2 confirm 39
O=C(CN1CCN(C/C=C/c2ccccc2)CC1)NCc1ccc(Cl)cc1	LYPLA2 inh 42 | LYPLA2 confirm 34
C/C(=N/OC(=O)C1CC1)c1cc(-c2ccc(Cl)cc2)no1	LYPLA2 inh 37 | LYPLA2 confirm inactive
COc1ccc(-c2cc(C3CCN(c4ccc(C(C)=O)cc4[N+](=O)[O-])CC3)[nH]n2)cc1	LYPLA2 inh 37 | LYPLA2 confirm 42
CCC1CCCCN1S(=O)(=O)c1ccc(C(=O)Nc2nnc(-c3ccccc3Cl)o2)cc1 (stereo unspecified)	none
CC1CCCN(C(=O)CN2C(=O)C(C)Oc3ccccc32)C1 (stereo unspecified)	LYPLA2 inh 29 | LYPLA2 confirm inactive
CCCOc1ccc(-c2c(=O)n(OCC(=O)OCC)c3ccccc3[n+]2[O-])cc1	LYPLA2 inh 27 | LYPLA2 confirm 72
O=C(COc1ccc2ccc(=O)oc2c1)NCCCN1CCCC1=O	none
CC(=O)Nc1cccc(-n2nnc(SCC(=O)N(C)c3ccccc3)n2)c1	LYPLA2 inh 34 | LYPLA2 confirm 40
CCOC(=O)c1sc(NC(=O)CSc2n[nH]c(-c3ccncc3)n2)c(C#N)c1C	none
CCCc1cc(=O)oc2cc(OCc3ccc(C(=O)O)cc3)ccc12	none
COc1ccc(N2CCN(C(=O)CCCN3C(=O)c4cccc5cccc(c45)C3=O)CC2)cc1	LYPLA2 inh 73 | LYPLA2 confirm 63 | LYPLA2 gel ABPP inactive
CC(=O)c1cc(C#N)c(SCc2ccccc2C#N)nc1C	LYPLA2 inh 46 | LYPLA2 confirm 46
Cc1cc2c(NC(=O)Nc3ccccc3)cccc2nn1	LYPLA2 inh 35 | LYPLA2 confirm 36
CC(C)(C)c1ccc(S(=O)(=O)/N=C2\C=C(NS(=O)(=O)c3ccccc3)C(=O)c3ccccc32)cc1	none
O=C1CCCN1CCCNc1ncnc2c1cnn2-c1ccc(Cl)cc1	LYPLA2 inh 30 | LYPLA2 confirm 29
CC(=O)c1ccc(S(=O)(=O)N2CCC(NC(=O)Nc3cccc(F)c3)CC2)cc1	LYPLA2 inh 37 | LYPLA2 confirm 47
CN1CCN(CCCNC(=O)c2ccc3c(=O)n(CCc4ccccc4)c(=O)[nH]c3c2)CC1	LYPLA2 inh 29 | LYPLA2 confirm inactive
COc1ccc(N2CCN(C(=O)CCCOc3cc(=O)n(C)c4ccccc34)CC2)cc1	LYPLA2 inh 31 | LYPLA2 confirm 33
COc1cc(/C=C2\SC(=O)N(CC(=O)Nc3ccccc3F)C2=O)cc(Cl)c1O	LYPLA2 inh 51 | LYPLA2 confirm 61
COc1cc(NC(=O)c2cccc3c2C(=O)N(C2CCCCC2)C3)cc(OC)c1OC	none
COc1ccc2[nH]c(C)cc(=O)c2c1	none
CCCOc1ccc(N2C(=O)CC(N3CCN(c4ccc([N+](=O)[O-])cc4)CC3)C2=O)cc1 (stereo unspecified)	LYPLA2 inh 35 | LYPLA2 confirm 36
Cc1cc(N2CCN(c3ccc(C(F)(F)F)cc3[N+](=O)[O-])CC2)c2ccccc2n1	LYPLA2 inh 29 | LYPLA2 confirm 26
O=C1CC(N2CCN(c3cccc(C(F)(F)F)c3)CC2)C(=O)N1c1ccc(F)cc1 (stereo unspecified)	LYPLA2 inh 55 | LYPLA2 confirm 49
Oc1ccc(C[C@@H]2CNCCN2CC2(c3ccccc3)CC2)cc1	none
CCN1C(=O)S/C(=C/c2ccc(Oc3ccc([N+](=O)[O-])cn3)c(OC)c2)C1=O	LYPLA2 inh 32 | LYPLA2 confirm 41
CSCCC(=O)N1CCCC(N2CCN(c3cccc(C(F)(F)F)c3)CC2)C1 (stereo unspecified)	LYPLA2 inh 53 | LYPLA2 confirm 59 | LYPLA2 gel ABPP inactive
CNC(=O)N(O)C1N(/N=C/c2cccnc2)C(=S)SC1(C)C (stereo unspecified)	none
O=C(Cn1cc([N+](=O)[O-])cn1)Nc1ccc(Cn2cc(Br)cn2)cc1	LYPLA2 inh 56 | LYPLA2 confirm 57 | LYPLA2 gel ABPP inactive
O=C(O)c1cccc(NC(=S)NC(=O)c2cccc(OCc3ccccc3)c2)c1	LYPLA2 inh 31 | LYPLA2 confirm 29
O=C(CCCN1C(=O)c2cccc3cccc(c23)C1=O)N1CCN(c2ccc(F)cc2)CC1	LYPLA2 inh 54 | LYPLA2 confirm 50
CC(=O)c1ccc(-c2cc([C@H]3[C@H]4C=CC[C@@H](C)[C@@H]4C(=O)N3Cc3ccccc3)ccc2F)cc1	none
Cc1cccc(N2C(=O)CC(N3CCN(c4cccc(C(F)(F)F)c4)CC3)C2=O)c1 (stereo unspecified)	LYPLA2 inh 46 | LYPLA2 confirm 40
COc1ccc(/C=C2\SC(=O)N(CC(=O)Nc3cccnc3)C2=O)cc1OC	LYPLA2 inh 35 | LYPLA2 confirm 26
